Only some compounds are listed: those with a hit (about 19% of all), similar ones and a draw of the others.
HT1080-NT tox: kills 2HG-producing HT-1080-NT fibrosarcoma cells. HT-1080-NT fibrosarcoma viability, CellTiter-Glo ATP luminescence, 48 h. Potency, µM (highest dose often 46.1 µM), inactives show at the top dose activity, negative = less viability, hits mostly cytotoxic. 1.6% of 360,000 active;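 further: NT is the 2HG producing partner of a matched IDH1 knockdown line; potency means the concentration at half of the fitted maximal effect; 0% = DMSO-treated cells and -100% = media-only wells without cells; nearly all actives have a fitted effect of over 55% in size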
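A 48-hour cytotoxicity screen used HT-1080-NT cells plated 2 hours before compound delivery. ATP-based CellTiter-Glo luminescence measured viability, normalized to DMSO and no-cell controls.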
IL1B secr inh: inhibitors of inflammasome signaling (IL-1 beta secretion); activity change, % at 57.5 µM; THP-1 LPS/ATP IL-1B secretion, AlphaLISA, 16 h; stronger effect = lower value; 4.7% of 360,000 active; in the data active means activity change below about -50%; inconclusive means mostly about -30% to -49%
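Secreted IL-1B measured by AlphaLISA bead assay after 16 h compound exposure of THP-1 cells; compounds (final up to 57.5 uM) added 1 h before LPS (250 ng/mL) and ATP (1.25 mM) stimulation; lower signal means less secretion.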
DT40 TDP1 CPT: DT40-hTDP1 cell growth loss with CPT; 12% of 420,000 active; chicken DT40 Tdp1-/-;hTDP1 cells + 20 nM CPT, ATP luminescence, 48 h; Potency, µM (titrated, usually from 46.2 µM), for the others: top-dose activity change, negative = growth inhibition, actives largely listed as inhibitors; further: potency means the concentration at half of the fitted maximal effect; nearly all actives have a fitted effect of over 55% in size
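Cell growth measured by CellTiter-Glo luminescence after a minimum 48 h, 37 C compound exposure with 20 nM CPT in Tdp1-knockout DT40 cells stably expressing hTDP1, seeded 400/well; qHTS titration format.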
HT1080 IDH1KD tx: toxicity to HT-1080 IDH1 knockdown cells (counter line) | 2% of 360,000 active | HT-1080 IDH1 knockdown viability, ATP luminescence, 48 h | Potency, µM (top dose mostly 46.1 µM), inactives show top-dose activity, negative = toxicity, hits mostly cytotoxic;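 further: potency means the concentration at half of the fitted maximal effect; 0% = DMSO wells and -100% = cell-free medium wells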
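Luminescent ATP read-out (CellTiter-Glo, 10 min at room temperature) after 48 h compound exposure at 37 °C gave viability of IDH1-knockdown HT-1080 cells. Activity was normalised to DMSO and cell-free wells, then fitted as concentration-response curves.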
TDP1 cell noCPT: qHTS for Inhibitors of human tyrosyl-DNA phosphodiesterase 1 (TDP1): qHTS in cells in absence of CPT. 15% of 420,000 active. DT40 Tdp1-/- hTDP1 cells, no CPT, ATP luminescence, 48 h. Potency, µM (top dose mostly 46.2 µM), for inactives: top-dose activity change, negative = growth inhibition, usual class: inhibitors; further: potency means the concentration at half of the fitted maximal effect; nearly all actives have a fitted effect of over 55% in size
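Stably hTDP1-transfected Tdp1-null chicken DT40 cells were treated with library compounds minus camptothecin and grown for at least 48 hr at 37 °C, after which cellular ATP was quantified by luminescence.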
* marks the source's active call; other numbers are inactive results; ? = inconclusive; . = no result shown; [ ] = dose if it differs, or a comment. Unless noted, the call rests on the fitted dose curve; in most records, active means well fitted curve in the direction sought with a large enough effect; inconclusive means small, poorly fitted or top-dose-only effect, or another doubt; inactive means no such curve, though single readings can be large; an effect the other way counts as inactive or inconclusive. Unless noted, on the % scale 0 is the no-effect control and ±100 the full control effect.

SMILES	HT1080-NT tox	IL1B secr inh	DT40 TDP1 CPT	HT1080 IDH1KD tx	TDP1 cell noCPT
COC(=O)C1=CN(Cc2ccc(OC)cc2)C=C(C(=O)OC)C1c1ccsc1	-5.8%	-27.7	20.6µM*	-21.0%	?
O=C(c1ccc2c(c1)N(Cc1ccc(F)cc1)CCS2)N1CCOCC1	-0.2%	28.2	?	-0.6%	?
CCOc1ccccc1N(C)C(=O)Cn1cnc2onc(-c3ccc(F)cc3)c2c1=O	.	.	?	.	20.6µM*
O=C(Nc1ccccc1)OCC1CCCO1 (stereo not given)	-2.5%	6.1	-2.6%	1.2%	-5.3%
COc1cccc(C(=O)COc2cccc(NC(=O)c3cccc([N+](=O)[O-])c3)c2)c1	-18.1%	?	?	-19.0%	16.4µM*
O=C(c1cc2ccccc2oc1=O)N(Cc1cccs1)CC1CCCO1 (stereo not given)	0.9%	-11.9	?	24.2%	?
CC(C)CN=Cc1c(O)c([N+](=O)[O-])cc2oc3c(c12)CCCC3	-9.9%	22.2	?	-12.1%	?
Cc1ccc2oc(=O)cc(CN3CCN(Cc4ccccc4)CC3)c2c1	-1.9%	22.7	-21.8%	-4.3%	-9.2%
Cc1c(C(=O)N(Cc2ccc(F)cc2)C2CCS(=O)(=O)C2)oc2ccccc12 (stereo not given)	3.8%	?	?	-1.6%	-28.1%
COC(=O)c1cc(NC(=O)CCc2c(C)nc3c(c(C)nn3C(C)(C)C)c2C)cc(C(=O)OC)c1	.	.	-20.1%	.	?
CCCCc1ccc(N2C(=NC(=O)C3CCCO3)SC3CS(=O)(=O)CC32)cc1 (stereo not given)	4.1%	?	-7.0%	-15.8%	13.3%
CCOc1ccc(C(=O)Cn2c(=O)n3nc(CCn4nc(C)cc4C)nc3c3cc(OC)c(OC)cc32)cc1	.	.	13.5%	.	-2.4%
COc1ccccc1N1CCN(C2CCCN(C(=O)c3cc(C4CC4)on3)C2)CC1 (stereo not given)	-1.0%	31.3	-11.9%	3.4%	14.4%
O=C(C1COc2ccccc2O1)N1CCN(c2nc3ccc(F)cc3s2)CC1 (stereo not given)	.	.	?	.	20.6µM*
Cc1ccc(C)c(NS(=O)(=O)c2cc(C(=O)NCCSC3CCCCC3)ccc2C)c1	?	?	?	?	23.1µM*
Cc1ccc(Nc2nc(-c3c(C)nc4ncccn34)cs2)cc1	0.184µM*	-98.4*	0.0184µM*	?	0.0065µM*
O=C(Nc1sccc1C(=O)N1CCOCC1)c1cccnc1	5.4%	6.2	?	6.9%	-13.3%
CCN(C(=O)COC(=O)c1ccccc1NCCO)c1cccc2ccccc12	-5.4%	?	-28.7%	2.2%	18.4µM*
Cc1ccc2c(c1)c(C)c(C)n2CC(O)Cn1nc(C)c(Br)c1C (stereo not given)	16.4µM*	?	-26.8%	?	?
Nc1cc(S(=O)(=O)Nc2cc(Cl)ccc2Cl)ccc1N1CCOCC1	-3.9%	-22.6	?	-5.1%	?
CC(OC(=O)c1cccc(-n2cnnn2)c1)C(=O)Nc1cccc(Cl)c1 (stereo not given)	-5.0%	-0.9	?	-10.3%	?
COc1ccccc1C(=O)OCc1c(-c2ccccc2)ncc2ccccc12	-17.4%	-19.3	16.4µM*	-29.1%	?
Cc1cccc(NC(=O)c2oc3c(c2C)C(=O)CC(C)(C)C3)n1	-5.1%	-9.0	11.6µM*	-18.0%	5.17µM*
CCCN1CCN(CC2=C(C(=O)OCC)C(c3ccc(Cl)cc3)NC(=O)N2)CC1 (stereo not given)	.	.	25.9µM*	.	25.9µM*
C=CCC[C@H](Cc1ccc(F)cc1)C(=O)OC[C@@H](Cc1c[nH]c2ccccc12)NC(=O)[C@@H](CC=C)CC(=O)NCCO	?	-17.1	?	?	?
COc1cc(OC)c(NC(=O)CCc2c(C)nc3c4c(C)cc(C)nc4nn3c2C)cc1Cl	.	.	-17.9%	.	-20.8%
CC(C)C[C@@H](CN1CCC[C@@H]1CN1C(=S)NC[C@@H]1Cc1ccc(O)cc1)N1C[C@H](Cc2ccc(O)cc2)N(CC2CCCCC2)C1=S	23.1µM*	-80.5*	18.4µM*	?	16.4µM*

Source: PubChem (National Center for Advancing Translational Sciences (NCATS))
